The full list was thinned out, with hits kept by preference.
HIV RNase H inh-1 = inhibitors of HIV-1 reverse transcriptase RNase H; P04585; RT-RNase H RNA/DNA duplex cleavage, fluorescence; inhibition, % at 10 µM; 1.9% of 65,000 active; in the data active means inhibition above about 50%
HIV RNase H inh-2 = confirmation of HIV-1 reverse transcriptase RNase H inhibitors; shares compounds with HIV RNase H inh-1; Recombinant RT RNase H, fluorescent RNA/DNA duplex cleavage; inhibition, % at 10 µM; 39% of 1,000 active; in the data active means inhibition above about 48%; inconclusive means no clear call, values can overlap the other calls
* = called active by the depositor; ? = inconclusive.

SMILES	HIV RNase H inh-1	others
Cn1c(=O)c2c(nc(Oc3ccc(-c4ccccc4)cc3)n2C)n(C)c1=O	-9
O=C(O)CSCC(=O)NCc1ccccc1	-10
COc1ccc(C)cc1Nc1cc(C)nc2ncnn12	-10
Cc1cc(NC(=O)CSc2nc3ccccc3c(=O)n2Cc2ccc(F)cc2)no1	68*	HIV RNase H inh-2=22
ON=Cc1cccn1-c1ccccc1	-24
Cc1cccc(C)c1NC(=O)CSCC(=O)O	-4
CCCCCn1c(N2CCN(c3cccc(Cl)c3)CC2)nc2c1c(=O)[nH]c(=O)n2C	-10
O=C(c1ccc2nc(N3CCCCC3)sc2c1)N1CCN(Cc2ccc3c(c2)OCO3)CC1	-6
COc1cc2c(cc1OC)CN(C(=O)c1ccccc1C(=O)O)CC2	-5
Cc1noc(C)c1COc1ccc(C(=O)NCc2ccccn2)cc1	-6
Cc1cc(C)c2c(=O)n(CC(=O)N3CCC(Cc4ccccc4)CC3)sc2n1	79*	HIV RNase H inh-2=10
Cc1ccc(C2NC(=O)c3c(sc4c3CCN(C)C4)N2)s1 (stereo unspecified)	-8
CCCCn1c2c(c(=O)n(C)c1=O)C(CC(=O)OCC(=O)Nc1cccc(C(F)(F)F)c1)C(=O)N2 (stereo unspecified)	-1
Cc1ccc(N(CC(N)=O)C2SC(=O)N(Cc3ccccc3)C2=O)cc1 (stereo unspecified)	63*	HIV RNase H inh-2=41
COC(=O)C1=C(C)N=c2s/c(=C/c3cccs3)c(=O)n2C1c1cccs1 (stereo unspecified)	-6
CCOC(=O)CSC1=C(C#N)C(c2ccc(F)cc2)C(C(C)=O)=C(C)N1 (stereo unspecified)	73*	HIV RNase H inh-2=14
CC1(C)Cc2cccc(OCC(=O)N3CCN(S(=O)(=O)c4ccccc4)CC3)c2O1	-47
CCOC(=O)c1cnc2sc3c(n2c1=O)CCCC3	8
CCOC(=O)CSC1=C(C#N)C(c2ccc(C)cc2)C2=C(CCCC2=O)N1 (stereo unspecified)	-4
COC(=O)c1c(N)sc(C(=O)N2CCOCC2)c1C	0
Cn1c(=O)[nH]c(=O)c2c1nc(N1CCN(c3cccc(Cl)c3)CC1)n2CCCc1ccccc1	56*	HIV RNase H inh-2=1
CCCCOC(=O)CCc1c(C)[nH]c(=O)c(C#N)c1C	-2
Cc1cc(NC(=O)CSc2nnc(C(C)N(C)C)n2Cc2ccccc2)no1 (stereo unspecified)	5
CCOc1ccccc1N1CCN(c2nc3ccccc3nc2C(C#N)C(=O)OC)CC1 (stereo unspecified)	6
Cc1ccc(C)c(N2CCN(C(=O)CN(C)S(=O)(=O)c3cnc[nH]3)CC2)c1	-9
SMILES	HIV RNase H inh-1	others
O=c1[nH]nc(Sc2ncnc3sccc23)n1CCc1ccccc1	11
O=c1oc(-c2ccco2)nc2ccccc12	-1
CCOCCCNS(=O)(=O)c1ccc(NC(=O)c2ccccc2)cc1	-2
CCC(CC)C(=O)Nc1cc(C)c2c(=O)oc3ccccc3c2n1	-5
OC1(c2ccc(F)cc2)CCN(Cc2nnnn2Cc2cccs2)CC1	4
CCOC(=O)C1CCN(C(=O)Nc2ccccc2Cl)CC1	-2
N#Cc1c(-c2ccccc2)cc(-c2ccco2)c(C#N)c1N	46
Cc1ccc(C)c(NC(=O)C2CC(O)CN2C(=O)OC(C)(C)C)c1 (stereo unspecified)	-11
O=C(CSc1ccc2nnc(-c3cccc(F)c3)n2n1)NCC1CCCO1 (stereo unspecified)	73*	HIV RNase H inh-2=33
COc1cc(OC)c(C2CC(=O)N3CN(c4ccc(C)cc4)CSC3=C2C#N)cc1OC (stereo unspecified)	30
Cc1cc(NC(=O)c2ccccc2Oc2ccccc2)no1	-4
CCOc1ccccc1N1CCN(c2nc(N)c(C#N)c(CC#N)c2C#N)CC1	2
COc1cc(C2c3c(oc4ccc(Cl)cc4c3=O)C(=O)N2Cc2ccco2)cc(OC)c1OC (stereo unspecified)	29
Nc1c(C(=O)NCC2CCCO2)sc(=S)n1-c1ccccc1 (stereo unspecified)	84*	HIV RNase H inh-2=?
CCOC(=O)c1cnc(-c2ccccc2)nc1N	-14
O=C(CN1CCC(NC(=O)Nc2ccccc2-c2ccccc2)CC1)NCc1ccco1	38
CCN(CC)c1nc(C)c2c(c1C#N)CC(C)(C)OC2	-8
COc1ccccc1-c1nnc(NC(=O)c2ccc(S(=O)(=O)N(C)C)cc2)o1	2
COc1nccc(Nc2ccccc2)c1C#N	-4
C=CCC1(O)C(=O)N2C(=C1C(=O)N1CCOCC1)c1ccccc1CC2(C)C (stereo unspecified)	-9
Cc1ccc(CCNC(=O)Cn2cccc2)cc1	-3
COc1ccc(S(=O)(=O)N2CCOCC2)cc1C(=O)Nc1cc(C)on1	-12
Cn1c(=O)[nH]c(=O)c2c1nc(N1CCN(Cc3ccccc3)CC1)n2CCCc1ccccc1	-3
Cc1cc2nc(-c3ccc(SCC(=O)N4CCN(C(=O)c5ccco5)CC4)nc3)[nH]c2cc1C	74*	HIV RNase H inh-2=45
Cc1ccc(Cn2c(NCCCn3ccnc3)nc3c2c(=O)n(C)c(=O)n3C)cc1	4
COc1ccc(N2CCN(Cc3cc(=O)oc4ccc(Cl)cc34)CC2)cc1	24
CCc1c(C(=O)NCc2ccc3c(c2)OCO3)[nH]c(C)c1C(C)=O	-30
CC1(O)c2ccccc2C(=O)N1CCc1ccccc1F (stereo unspecified)	89*	HIV RNase H inh-2=16

Screening results deposited in PubChem BioAssay by University of Pittsburgh Molecular Library Screening Center.
